# Measured values published in PubChem BioAssay (NCI).
# This is part of a sample that, as a whole, favours compounds with a hit. Of some 83,000 tested, about 20% had one in any assay.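 Activity criterion: percent growth below 10, measured after cells in 96-well plates were exposed to a single compound concentration for 48 hours.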 Values without a mark were called inactive. Active and inactive are the calls of the source.
# Legend:
# Test in all cases: NCI-60 one-dose screen, 48 h (100 = growth as untreated, 0 = no growth, -100 = all killed)
# Settings in all cases: 10 µM unless noted
# [1] = tested on: HCT-15 colon
# [2] = tested on: HT29 colon
# [3] = tested on: SNB-75 CNS
# [4] = tested on: SNB-19 CNS
# [5] = tested on: PC-3 prostate
# [6] = tested on: SK-MEL-28 melanoma
# [7] = tested on: SK-MEL-2 melanoma
# [8] = tested on: EKVX NSCLC
# [9] = tested on: SN12C renal
# [10] = tested on: UO-31 renal
# [11] = tested on: TK-10 renal
# [12] = tested on: ACHN renal
# [13] = tested on: CCRF-CEM leukemia
# [14] = tested on: MOLT-4 leukemia
# [15] = tested on: SK-MEL-5 melanoma
# [16] = tested on: UACC-62 melanoma
# [17] = tested on: CAKI-1 renal
# [18] = tested on: A498 renal
# [19] = tested on: LOX IMVI melanoma
# [20] = tested on: U251 CNS
Compound,growth [1],growth [2],growth [3],growth [4],growth [5],growth [6],growth [7],growth [8],growth [9],growth [10],growth [11],growth [12],growth [13],growth [14],growth [15],growth [16],growth [17],growth [18],growth [19],growth [20] [%]
Cc1cc(N2CCN(C)CC2)nc(N(CCNc2ccnc3cc(Cl)ccc23)Cc2ccco2)n1,18.1%,5.75% (active),66.3%,36.8%,34.8%,-72.3% (active),55.8%,57.2%,58.3%,54.8%,105%,54.5%,14.1%,28.8%,,,,,,
C=C(C)[C@@H]1CC[C@]2(c3nnc(-c4ccncc4)o3)CC[C@]3(C)[C@H](CC[C@@H]4[C@@]5(C)CCC(=O)NC(C)(C)[C@@H]5CC[C@]43C)[C@@H]12,100%,99.6%,93.7%,92.5%,69.5%,109%,111%,95.1%,91.8%,76.6%,143%,98.7%,95%,85.6%,90.1%,79.7%,51.1%,99.3%,,
O=C(NO)c1ccc(Cn2c(=O)n(CCc3ccc(O)cc3)c(=O)c3ccccc32)cc1,96.5%,92.2%,47.8%,44.1%,38.7%,17.5%,74.5%,76.7%,79%,88.6%,84.7%,91.1%,9.36% (active),15.9%,42.1%,,95.2%,,22.4%,
COc1ccc2nc(-c3cc(-c4cc(OC)c(OC)c(OC)c4)n[nH]3)[nH]c2c1,15.1%,42.7%,-2.76% (active),50.1%,-22.8% (active),-17.6% (active),-29.9% (active),,21%,,31.7%,21.5%,,,-92.9% (active),-53.6% (active),26.8%,15.5%,,
Fc1ccc2nc(-c3cc(-c4ccc5c(c4)OCO5)n[nH]3)[nH]c2c1,57.5%,61.6%,35.6%,72.1%,,75.3%,42.7%,,65.2%,73.4%,75.9%,49%,,,20.4%,53.7%,41%,71.7%,,
O=C1c2cc3c(cc2-c2c1c1ccc(Cl)cc1c(=O)n2C[C@H](O)[C@@H](O)[C@H](O)CO)OCO3,0.364% (active),-14.4% (active),-1.89% (active),7.77% (active),12.7%,-18.8% (active),-67% (active),20.5%,-5.37% (active),-71.6% (active),-48.7% (active),-58.7% (active),8.41% (active),2.33% (active),,-86.9% (active),-8.82% (active),-77% (active),-18.5% (active),
CC(CNc1nc(Nc2ccc(Cl)c(Cl)c2)nc(C(Cl)(Cl)Cl)n1)N(C)C (centres undefined),-27.7% (active),-76.3% (active),-18.9% (active),-1.09% (active),-40.3% (active),,-92.1% (active),18.5%,16.2%,-3.58% (active),-61.7% (active),6.79% (active),-3.41% (active),-49.4% (active),-56.9% (active),-4.78% (active),-19.1% (active),22.8%,-57.2% (active),
COc1cccc(-c2nn(-c3ccccc3)cc2-c2ccnc(NCCNS(=O)(=O)c3ccccc3)c2)c1,20.3%,16.9%,67.7%,42.6%,17.5%,,21%,47.2%,36.1%,14.5%,43.8%,28.9%,12.2%,12.8%,17.1%,,43.7%,47.7%,41%,
CC(C)=CCC/C(C)=C/CC/C(C)=C/CSC[C@H](NC(=O)CCCCCN1CCN(C)CC1)C(=O)NC1CCCCCC1,0.0874% (active),-48.3% (active),73.8%,,51.9%,-56% (active),88.2%,,87.4%,56%,94.2%,66%,19.9%,38.4%,79.9%,3.45% (active),,77.3%,25.3%,33.2
O=C(CCCCCn1c2ccccc2c2c3c(c4c5ccccc5[nH]c4c21)C(=O)N(O)C3=O)N1CCOCC1,49.2%,0.235% (active),87%,47.3%,26.5%,,72.5%,77.7%,57.1%,29.6%,70.7%,29.4%,5.19% (active),-14.9% (active),0.765% (active),,-22.9% (active),26.9%,-16.8% (active),
O=S(=O)(NCCNc1cc(-c2cn(-c3ccccc3)nc2-c2cccc(O)c2)ccn1)c1ccc(Cl)cc1,7.32% (active),0.572% (active),53.8%,47.7%,14.9%,,34.9%,52.1%,39.4%,23%,50.5%,28.5%,9.05% (active),8.1% (active),15.5%,,41%,34.9%,30%,
Cc1ccc2c(c1)c1nc3cc(C)c(C)cc3nc1n2CCN(C)C,3.18% (active),19%,23.9%,17.1%,25%,17.2%,35.8%,19.7%,13.5%,-10.4% (active),27.7%,-0.699% (active),26.4%,8.57% (active),15.4%,12.3%,2.44% (active),35.7%,,
O=C1C(=O)c2ccccc2C(O)=C1CCCc1ccc(C2CCCCC2)cc1,41.4%,41.8%,54.9%,39.9%,39.2%,47.4%,104%,60.2%,43.2%,75.9%,52.5%,37%,9.07% (active),29.2%,20.6%,47.9%,19.7%,,,
COc1cnc2c(c1)C(=O)c1c-2n(CCCNC(C)C)c(=O)c2cc([N+](=O)[O-])ccc12,-56.2% (active),-33.7% (active),-79.2% (active),-44.7% (active),-54.3% (active),-62.6% (active),-58.6% (active),-50% (active),-54.6% (active),-75.6% (active),-63.6% (active),-84.5% (active),2.43% (active),-15.6% (active),-98.9% (active),,-71.8% (active),-84.7% (active),,
COc1ccc(C2c3ccccc3NC(=O)N2C2CCN(C)CC2)c(OC)c1 (centres undefined),95.6%,100%,72.7%,93%,,,108%,87%,95.6%,89.7%,98.1%,103%,106%,99.5%,84.7%,,102%,102%,,
COc1ccc2c(c1)c(-c1nc(-c3c[nH]c4ncccc34)cs1)cn2C,51.6%,55.6%,76.1%,92.7%,61.1%,87.9%,60.9%,29.3%,74.5%,,60.3%,53.2%,51.7%,54.5%,79.4%,67.6%,55.1%,60.1%,,
Cc1ccsc1-c1ccc2c(c1)COC2(CCCN(C)C)c1ccc(F)cc1 (centres undefined),29%,17%,34.9%,67.9%,,42.5%,85.4%,65.6%,56.7%,39.3%,73.7%,62.1%,39%,27.3%,0.45% (active),44.9%,38.4%,86.3%,,
CCN1CCN(C(=O)[C@]23CCC(C)(C)C[C@H]2C2=CC[C@@H]4[C@@]5(C)CC/C(=N/O)C(C)(C)[C@@H]5CC[C@@]4(C)[C@]2(C)CC3)CC1,15.4%,28.3%,59.3%,,,73.2%,95.6%,58.4%,16.2%,37%,136%,28.4%,38.3%,31%,86.5%,87.9%,54.3%,85.2%,,38
